Test results from the supplement of paper PMC10849652.
About 7,900 targets were measured; listed, in parts, are those with a hit and a random draw of the rest. About 0.6% of all pairs of compound and target were hits. Unmarked numbers belong to inactive results.

Key:
Experiment in all cases: log2 fold change, soluble protein after heating vs DMSO (PISA); higher = thermal stabilisation; K562 cells, 10 uM, 30 min; active = over 0.2 and 3.5 SD of the protein, either way, in both replicates (recomputed)
IRAK-1-4 Inhibitor I = compound: C1COCCN1CCN2C3=CC=CC=C3N=C2NC(=O)C4=CC(=CC=C4)[N+](=O)[O-] [IRAK-1-4 Inhibitor I]
Procedure, shortened: (§1)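 Soluble protein was defined as the supernatant after 21,000xg for 90 min. It came from K562 cells at 2×10^6 cells/mL given 10 μM compound for 30 min, heated in aliquots for 3 min across 48°C-58°C, pooled, and extracted in PBS with 0.5% NP-40 at 4°C, and was quantified by TMTpro 16plex LC-MS/MS with equalised channel sums. Thermal stability against control samples, from duplicates, is reported as log2 fold change.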

ibrutinib = compound: C=CC(=O)N1CCC[C@@H](n2nc(-c3ccc(Oc4ccccc4)cc3)c3c(N)ncnc32)C1 [ibrutinib]
Procedure, shortened: as §1

[1] = compound: CC(=O)c1cnc2ccc(-c3cc(Cl)c(O)c(Cl)c3)nc2c1N[C@H]1CC[C@H](CN(C)C)CC1
Procedure, shortened: as §1

ralimetinib = compound: CC(C)(C)Cn1c(N)nc2ccc(-c3[nH]c(C(C)(C)C)nc3-c3ccc(F)cc3)nc21 [ralimetinib]
Procedure, shortened: as §1

[2] = compound: CC(C)(O)CC(=O)NCCn1ccc2ncnc(Nc3ccc(Oc4cccc(C(F)(F)F)c4)c(Cl)c3)c21
Procedure, shortened: as §1

[3] = compound: CC(C)C1=C2N=C(C=C(N2N=C1)NCC3=CC=CC=C3)NCCCCCCN
Procedure, shortened: as §1

[4] = compound: CC(C)C[C@@H](C=O)NC(=O)[C@H](CC(C)C)NC(=O)[C@H](CC(C)C)NC(=O)OCc1ccccc1
Procedure, shortened: as §1

pinometostat = compound: CC(C)N(C[C@H]1O[C@@H](n2cnc3c(N)ncnc32)[C@H](O)[C@@H]1O)[C@H]1C[C@@H](CCc2nc3cc(C(C)(C)C)ccc3[nH]2)C1 [pinometostat]
Procedure, shortened: as §1

[5] = compound: CC1=C(C(CC(=O)N1)C2=CC=C(C=C2)C(F)(F)F)C(=O)NC3=C(C=C4C(=C3)C=NN4)F
Procedure, shortened: as §1

[6] = compound: CC1=C(C2=C(C=C1)C(=O)C3=CC=CC=C3N2CCCN)C
Procedure, shortened: as §1

Sequence of UniProt P11216 (P11216 whole entry, looked up): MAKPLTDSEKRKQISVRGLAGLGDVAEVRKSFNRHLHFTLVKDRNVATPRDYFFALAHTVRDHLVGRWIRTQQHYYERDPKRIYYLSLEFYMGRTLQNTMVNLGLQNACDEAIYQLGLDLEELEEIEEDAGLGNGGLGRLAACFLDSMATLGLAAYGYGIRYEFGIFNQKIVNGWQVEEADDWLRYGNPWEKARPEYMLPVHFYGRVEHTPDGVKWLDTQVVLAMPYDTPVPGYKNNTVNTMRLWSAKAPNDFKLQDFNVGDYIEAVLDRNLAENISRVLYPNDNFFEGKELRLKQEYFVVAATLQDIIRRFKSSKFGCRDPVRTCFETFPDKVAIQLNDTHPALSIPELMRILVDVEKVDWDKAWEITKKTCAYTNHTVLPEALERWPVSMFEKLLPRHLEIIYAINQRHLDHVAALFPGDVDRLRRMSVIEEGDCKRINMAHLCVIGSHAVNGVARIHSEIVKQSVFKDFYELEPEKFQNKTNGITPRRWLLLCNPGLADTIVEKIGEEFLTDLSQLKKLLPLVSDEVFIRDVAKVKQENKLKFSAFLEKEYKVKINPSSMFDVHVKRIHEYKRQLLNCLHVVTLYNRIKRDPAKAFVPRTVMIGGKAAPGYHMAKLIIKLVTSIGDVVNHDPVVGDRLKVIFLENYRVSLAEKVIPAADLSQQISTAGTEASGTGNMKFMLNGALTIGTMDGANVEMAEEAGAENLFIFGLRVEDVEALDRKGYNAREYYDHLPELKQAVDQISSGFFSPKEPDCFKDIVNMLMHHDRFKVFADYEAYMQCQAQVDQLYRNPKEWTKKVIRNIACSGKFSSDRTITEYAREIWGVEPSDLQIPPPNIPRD
Sequence of UniProt P25788 (P25788 whole entry, looked up): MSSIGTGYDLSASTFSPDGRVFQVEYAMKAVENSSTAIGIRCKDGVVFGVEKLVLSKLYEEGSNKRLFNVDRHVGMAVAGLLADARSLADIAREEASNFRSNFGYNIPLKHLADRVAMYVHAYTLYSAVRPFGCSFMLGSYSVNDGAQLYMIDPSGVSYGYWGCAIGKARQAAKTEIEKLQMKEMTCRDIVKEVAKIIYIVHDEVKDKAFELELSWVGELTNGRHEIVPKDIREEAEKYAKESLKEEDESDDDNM
Sequence of UniProt Q9UNM6 (Q9UNM6 whole entry, looked up): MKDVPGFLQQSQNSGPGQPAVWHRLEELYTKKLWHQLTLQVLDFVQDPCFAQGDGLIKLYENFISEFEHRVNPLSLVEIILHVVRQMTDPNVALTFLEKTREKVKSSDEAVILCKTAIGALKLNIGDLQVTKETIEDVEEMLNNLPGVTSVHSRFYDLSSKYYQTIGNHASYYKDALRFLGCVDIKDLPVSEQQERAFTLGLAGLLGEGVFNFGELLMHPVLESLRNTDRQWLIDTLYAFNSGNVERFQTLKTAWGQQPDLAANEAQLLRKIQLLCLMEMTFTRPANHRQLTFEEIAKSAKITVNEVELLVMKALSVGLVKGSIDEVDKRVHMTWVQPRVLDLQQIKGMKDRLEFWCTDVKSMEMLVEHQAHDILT
Sequence of UniProt P05771 (P05771 whole entry, looked up): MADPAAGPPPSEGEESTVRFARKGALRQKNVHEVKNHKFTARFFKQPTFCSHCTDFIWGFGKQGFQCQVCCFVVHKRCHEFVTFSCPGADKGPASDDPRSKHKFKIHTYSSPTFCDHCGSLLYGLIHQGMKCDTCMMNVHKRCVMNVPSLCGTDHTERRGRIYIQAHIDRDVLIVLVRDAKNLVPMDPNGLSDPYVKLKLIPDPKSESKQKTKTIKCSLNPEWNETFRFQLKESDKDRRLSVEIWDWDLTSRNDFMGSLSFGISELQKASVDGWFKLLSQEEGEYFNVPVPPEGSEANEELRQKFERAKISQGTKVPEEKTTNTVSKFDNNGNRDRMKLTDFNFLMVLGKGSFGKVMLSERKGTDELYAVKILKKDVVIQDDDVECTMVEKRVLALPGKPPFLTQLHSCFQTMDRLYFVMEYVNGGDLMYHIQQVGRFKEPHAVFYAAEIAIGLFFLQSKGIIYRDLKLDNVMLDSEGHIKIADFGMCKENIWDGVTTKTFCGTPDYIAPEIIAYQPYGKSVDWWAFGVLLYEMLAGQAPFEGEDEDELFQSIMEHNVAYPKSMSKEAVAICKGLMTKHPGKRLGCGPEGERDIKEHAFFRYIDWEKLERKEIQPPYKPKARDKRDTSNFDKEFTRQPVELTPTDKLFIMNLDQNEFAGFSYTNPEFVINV
Sequence of UniProt O95394 (O95394 whole entry, looked up): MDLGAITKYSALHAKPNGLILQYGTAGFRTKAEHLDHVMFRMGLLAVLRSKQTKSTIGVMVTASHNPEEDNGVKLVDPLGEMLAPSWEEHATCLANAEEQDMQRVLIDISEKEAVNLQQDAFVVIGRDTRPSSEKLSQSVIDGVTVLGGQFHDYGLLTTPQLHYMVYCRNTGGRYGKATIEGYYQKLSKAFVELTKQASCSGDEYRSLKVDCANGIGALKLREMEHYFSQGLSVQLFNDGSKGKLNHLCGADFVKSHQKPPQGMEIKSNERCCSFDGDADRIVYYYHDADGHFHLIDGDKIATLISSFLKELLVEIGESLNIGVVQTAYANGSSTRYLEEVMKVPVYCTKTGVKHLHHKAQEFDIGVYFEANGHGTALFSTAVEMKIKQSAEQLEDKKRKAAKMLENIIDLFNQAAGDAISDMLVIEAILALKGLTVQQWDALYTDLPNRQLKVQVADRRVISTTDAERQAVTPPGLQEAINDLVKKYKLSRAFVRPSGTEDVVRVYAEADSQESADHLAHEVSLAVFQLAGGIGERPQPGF
Sequence of UniProt Q86UU1 (Q86UU1 whole entry, looked up): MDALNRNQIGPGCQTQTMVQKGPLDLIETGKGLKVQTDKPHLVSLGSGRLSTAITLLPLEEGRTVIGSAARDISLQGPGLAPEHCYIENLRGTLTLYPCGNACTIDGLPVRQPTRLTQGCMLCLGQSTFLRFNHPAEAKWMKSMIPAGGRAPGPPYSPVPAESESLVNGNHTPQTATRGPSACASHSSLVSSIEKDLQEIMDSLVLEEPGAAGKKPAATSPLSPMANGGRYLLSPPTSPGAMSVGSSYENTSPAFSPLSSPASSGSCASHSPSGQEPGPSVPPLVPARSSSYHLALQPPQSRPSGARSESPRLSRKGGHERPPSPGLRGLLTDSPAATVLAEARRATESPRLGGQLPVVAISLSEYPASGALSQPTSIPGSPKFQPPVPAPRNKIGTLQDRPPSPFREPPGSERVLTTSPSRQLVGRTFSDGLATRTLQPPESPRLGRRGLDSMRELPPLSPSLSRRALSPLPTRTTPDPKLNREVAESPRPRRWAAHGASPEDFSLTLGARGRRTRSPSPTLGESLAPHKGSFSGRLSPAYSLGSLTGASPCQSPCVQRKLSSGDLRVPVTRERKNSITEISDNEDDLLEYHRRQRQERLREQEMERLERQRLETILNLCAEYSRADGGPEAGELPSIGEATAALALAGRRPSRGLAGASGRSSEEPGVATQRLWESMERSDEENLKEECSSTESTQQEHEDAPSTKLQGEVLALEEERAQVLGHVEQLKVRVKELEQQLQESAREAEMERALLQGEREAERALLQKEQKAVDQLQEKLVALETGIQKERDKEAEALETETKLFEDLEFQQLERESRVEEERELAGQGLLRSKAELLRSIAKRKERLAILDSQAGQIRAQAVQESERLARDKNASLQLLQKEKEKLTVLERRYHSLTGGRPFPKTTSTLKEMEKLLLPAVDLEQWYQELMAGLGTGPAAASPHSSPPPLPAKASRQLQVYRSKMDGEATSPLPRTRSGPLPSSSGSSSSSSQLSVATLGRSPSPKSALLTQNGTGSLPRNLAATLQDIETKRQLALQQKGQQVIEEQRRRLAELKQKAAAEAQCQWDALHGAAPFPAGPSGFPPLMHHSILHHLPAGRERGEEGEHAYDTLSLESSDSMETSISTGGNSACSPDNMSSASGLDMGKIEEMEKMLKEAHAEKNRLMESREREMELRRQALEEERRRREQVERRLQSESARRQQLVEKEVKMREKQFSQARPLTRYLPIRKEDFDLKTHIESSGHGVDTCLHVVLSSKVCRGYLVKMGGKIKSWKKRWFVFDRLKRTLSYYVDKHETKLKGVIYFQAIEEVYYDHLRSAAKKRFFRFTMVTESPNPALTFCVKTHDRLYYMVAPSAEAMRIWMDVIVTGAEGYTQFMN
Sequence of UniProt Q86YH6 (Q86YH6 whole entry, looked up): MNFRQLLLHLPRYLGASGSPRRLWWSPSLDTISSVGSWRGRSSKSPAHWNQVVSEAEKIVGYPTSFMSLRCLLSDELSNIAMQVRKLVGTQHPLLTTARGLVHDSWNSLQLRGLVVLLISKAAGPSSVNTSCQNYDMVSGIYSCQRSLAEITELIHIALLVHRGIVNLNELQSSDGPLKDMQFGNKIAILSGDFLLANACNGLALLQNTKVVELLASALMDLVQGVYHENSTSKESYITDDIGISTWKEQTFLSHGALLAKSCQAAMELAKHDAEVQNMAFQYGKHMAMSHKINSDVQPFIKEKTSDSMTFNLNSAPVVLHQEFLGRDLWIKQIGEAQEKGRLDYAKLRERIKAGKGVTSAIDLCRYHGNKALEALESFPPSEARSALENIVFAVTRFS
Sequence of UniProt Q9Y5Y5 (Q9Y5Y5 whole entry, looked up): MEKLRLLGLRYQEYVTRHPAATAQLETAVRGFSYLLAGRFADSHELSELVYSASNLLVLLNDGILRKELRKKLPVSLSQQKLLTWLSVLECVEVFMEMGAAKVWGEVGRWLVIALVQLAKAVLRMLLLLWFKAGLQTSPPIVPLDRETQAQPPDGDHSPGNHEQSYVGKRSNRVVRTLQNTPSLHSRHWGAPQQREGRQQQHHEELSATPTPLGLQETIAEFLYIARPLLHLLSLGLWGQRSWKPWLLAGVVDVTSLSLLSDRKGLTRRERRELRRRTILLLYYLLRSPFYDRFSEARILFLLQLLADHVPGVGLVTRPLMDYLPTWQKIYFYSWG
Sequence of UniProt Q8WUK0 (Q8WUK0 whole entry, looked up): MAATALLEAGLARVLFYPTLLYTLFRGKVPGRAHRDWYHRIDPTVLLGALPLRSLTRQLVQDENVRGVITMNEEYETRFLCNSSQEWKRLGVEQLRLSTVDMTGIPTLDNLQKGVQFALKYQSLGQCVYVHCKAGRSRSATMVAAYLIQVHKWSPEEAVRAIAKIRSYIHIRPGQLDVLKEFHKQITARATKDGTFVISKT

Target	log2 fold change (IRAK-1-4 Inhibitor I)	log2 fold change (ibrutinib)	log2 fold change [1]	log2 fold change (ralimetinib)	log2 fold change [2]	log2 fold change [3]	log2 fold change [4]	log2 fold change (pinometostat)	log2 fold change [5]	log2 fold change [6]
PUM1 isoform 3 (UniProt Q14671)	0.004	0.02	-0.097	0.013	-0.022	-0.059	0.02	0.023	0.006	0.063
PDS5A (UniProt Q29RF7)	-0.168	-0.041	-0.063	-0.012	-0.344	-0.61	0.272	0.045	0.221	-0.103
PDSS2 (UniProt Q86YH6)	0.1	0.074	0.058	-0.059	-0.089	-0.085	0.054	-0.017	-0.438 (active)	-0.022
PRMT8 (UniProt Q9NR22)	0.045	-0.004	-0.012	0.098	-0.014	0.001	-0.073	0.026	-0.027	0.101
PRKCB isoform 2 (UniProt P05771)	0.027	-0.009	-0.373 (active)	0.022	-0.057	-0.049	0.028	0.014	0.013	-0.025
PSMB6 (UniProt P28072)	-0.007	-0.025	0.049	-0.045	0.045	0.129	0.4 (active)	-0.053	0.046	0
POLR2K (UniProt P53803)	-0.041	0.003	0.059	-0.093	0.028	0.429 (active)	0.093	-0.092	-0.02	0.027
PYGB (UniProt P11216)	-0.029	0.037	-0.246 (active)	-0.025	0.025	0.01	0.005	0.011	0.055	0.087
PRKAB1 (UniProt Q9Y478)	0.015	-0.02	-0.184	0.022	-0.069	-0.006	-0.041	-0.048	0.036	0.015
PSMC3 (UniProt P17980)	-0.041	-0.021	0.023	0.016	0.007	0.048	-0.213	0.025	0.053	0.023
PTPMT1 (UniProt Q8WUK0)	0.018	-0.05	-0.131	-0.144	-0.083	-0.579 (active)	0.052	0.013	0.043	-0.057
PGM3 isoform 4 (UniProt O95394)	-0.007	-0.016	-0.091	0.016	-0.08	-0.097	-0.002	0.012	-0.021	0.02
PMM1 (UniProt Q92871)	-0.06	0.039	-0.011	-0.024	0.014	0.187	0.019	-0.037	0.02	0.049
PTMA (UniProt P06454)	0.034	0.049	0.127	0.251	-0.133	0.085	-0.289	-0.092	0.063	-0.021
POLR2G (UniProt P62487)	0.001	0.078	0.329 (active)	-0.052	-0.011	0.371 (active)	0.012	-0.044	-0.053	0.268
PTK2B (UniProt Q14289)	-0.095	-0.257	-0.018	0.178	-0.026	-0.244	0.052	0.004	-0.014	0.061
PSMD13 (UniProt Q9UNM6)	-0.048	-0.039	0.048	-0.021	0	0.009	-0.265 (active)	0.09	0.049	0.032
PLCG1 isoform 2 (UniProt P19174)	-0.079	0.03	0.041	-0.042	-0.362 (active)	-0.23	0.007	0.069	0.023	-0.027
PEX16 isoform 2 (UniProt Q9Y5Y5)	-0.068	-0.059	-0.025	-0.104	-0.067	-0.407 (active)	0.033	-0.052	0.03	0.136
PLBD2 (UniProt Q8NHP8)	0.04	0.009	0.003	-0.071	-0.01	-0.106	0.025	0.001	-0.018	-0.023
PDCD6 (UniProt O75340)	0.021	-0.05	-0.029	-0.048	-0.097	-0.156	0.018	0.005	0.014	-0.034
PSMD1 (UniProt Q99460)	-0.037	-0.022	0.03	0.061	0.009	0.054	-0.254 (active)	0.023	0.028	-0.004
PDE4DIP isoform 4 (UniProt Q5VU43)	-0.006	0.001	0.045	0.011	-0.08	0.035	0.087	-0.05	0.069	0.088
PSMC2 (UniProt P35998)	-0.024	-0.009	0.079	0.046	0.011	0.053	-0.183	0.033	0.039	-0.039
PIK3C3 (UniProt Q8NEB9)	-0.012	-0.005	0.058	0.082	0.002	-0.003	0.035	0.14	-0.021	0.013
PPIL4 (UniProt Q8WUA2)	-0.102	0.013	-0.27 (active)	0.101	0.04	-0.114	-0.065	0.055	0.002	0.066
PLEKHM2 (UniProt Q8IWE5)	-0.018	-0.073	-0.085	0.162	0.016	-0.034	-0.102	-0.042	-0.069	0.016
PSMA3 (UniProt P25788)	-0.027	-0.013	0.008	0.037	0.071	0.102	-0.065	-0.033	-0.02	-0.014
PHLDB1 isoform 2 (UniProt Q86UU1)	0.014	-0.055	-0.832 (active)	0.005	-0.053	-0.018	0.016	-0.011	0.091	0.118
PSMD3 (UniProt O43242)	-0.025	-0.031	0.044	0.023	-0.033	0.01	-0.22 (active)	0.067	0.016	0.039
